Measured values: PubChem BioAssay (EPA / NIEHS)
Records with an inconclusive call do not appear. Active and inactive are the calls of the source. How the source made its calls: active means hit-call score of the fitted dose curve at least 0.9, where 1 is the maximum; inconclusive means response in the unintended direction; inactive means score below 0.9.

What was measured:
[1] = TOX21_p53_BLA_p2_viability: Viability Assessment in the Tox21 HCT-116 p53 Agonism Beta-lactamase Assay, Phase 2 (AID 2283591);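 further: compound exposure lasted 16 h at 37 °C; actives lower the ATP signal meaning cytotoxicity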
Summary of the method: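 HCT-116 p53-bla cells (4000/well) rested 5 h at 37C, then received compounds in DMSO (217-fold dilution) for 16 h at 37C, 5% CO2. After the CCF4 read, CellTiter-Glo was added; ATP luminescence was read after 30 min at room temperature.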

[2] = biological target: Cellular tumor antigen p53 (Homo sapiens) (UniProt P04637); assay: TOX21_p53_BLA_p2_ratio: Tox21 HCT-116 p53 Agonism Beta-lactamase Assay, Ratio, Phase 2 (AID 2283592)
Summary of the method: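 Gain-of-signal p53 agonism was scored from the beta-lactamase FRET ratio (460/530 nm, 405 nm excitation) in HCT116 cells treated 16 h at 37C, 5% CO2, with DMSO serving as negative control and baseline.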

[3] = TOX21_p53_BLA_p3_viability: Viability Assessment in the Tox21 HCT-116 p53 Agonism Beta-lactamase Assay, Phase 3 (AID 2283593);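 further: cells exposed to compound for 16 h before reading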
Summary of the method: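 HCT-116 cells (4000/well) rested 5 h at 37C, then got DMSO compounds by pin tool (217-fold dilution) for 16 h at 37C, 5% CO2. After the bla read, CellTiter-Glo was added and luminescence read at 30 min, room temperature.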

[4] = biological target: Cellular tumor antigen p53 (Homo sapiens) (UniProt P04637); assay: TOX21_p53_BLA_p3_ratio: Tox21 HCT-116 p53 Agonism Beta-lactamase Assay, Ratio, Phase 3 (AID 2283596)
Summary of the method: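 HCT116 p53-bla cells (4000/well) given compound in DMSO (217-fold dilution) after 5 h, incubated 16 h at 37C. CCF4-AM substrate 2 h at room temperature; 460/530 nm emission ratio, gain fitted against DMSO.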

[5] = TOX21_p53_BLA_p4_viability: Viability Assessment in the Tox21 HCT-116 p53 Agonism Beta-lactamase Assay, Phase 4 (AID 2283597);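 further: hits lower the luminescence signal meaning cytotoxicity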
Summary of the method: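 Following a 16 h exposure at 37C, the treated HCT116 wells were first read for the FRET ratio. They were then lysed with CellTiter-Glo, and ATP luminescence was recorded after 30 min at room temperature.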

[6] = biological target: Cellular tumor antigen p53 (Homo sapiens) (UniProt P04637); assay: TOX21_p53_BLA_p5_ratio: Tox21 HCT-116 p53 Agonism Beta-lactamase Assay, Ratio, Phase 5 (AID 2283599)
Summary of the method: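 HCT-116 cells carrying a p53-inducible beta-lactamase reporter were seeded at 4000 cells/well and dosed after 5 h with compound in DMSO (217-fold dilution). After 16 h at 37C, CCF4-AM substrate was added for 2 h, and the 460/530 nm emission ratio was scored as gain-of-signal versus DMSO.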

[7] = TOX21_p53_BLA_p5_viability: Viability Assessment in the Tox21 HCT-116 p53 Agonism Beta-lactamase Assay, Phase 5 (AID 2283600)
Summary of the method: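 After the 460/530 nm beta-lactamase measurement, the wells received an ATP-detection luciferase reagent; signal was read 30 min later at RT. Compound treatment lasted 16 h on cells pre-incubated 5 h post-seeding.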

[8] = biological target: Cellular tumor antigen p53 (Homo sapiens) (UniProt P04637); assay: TOX21_p53_BLA_p4_ratio: Tox21 HCT-116 p53 Agonism Beta-lactamase Assay, Ratio, Phase 4 (AID 2283601)
Summary of the method: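 HCT116 cells carrying an inducible beta-lactamase reporter were plated at 4000 cells/well, rested 5 h, then exposed to compounds in DMSO (217-fold dilution) for 16 h at 37C. CCF4-AM substrate was loaded 2 h at room temperature; 460/530 nm emission ratio scored gain-of-signal versus DMSO.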

Sequence of Cellular tumor antigen p53 (Homo sapiens) (P04637 whole entry, looked up): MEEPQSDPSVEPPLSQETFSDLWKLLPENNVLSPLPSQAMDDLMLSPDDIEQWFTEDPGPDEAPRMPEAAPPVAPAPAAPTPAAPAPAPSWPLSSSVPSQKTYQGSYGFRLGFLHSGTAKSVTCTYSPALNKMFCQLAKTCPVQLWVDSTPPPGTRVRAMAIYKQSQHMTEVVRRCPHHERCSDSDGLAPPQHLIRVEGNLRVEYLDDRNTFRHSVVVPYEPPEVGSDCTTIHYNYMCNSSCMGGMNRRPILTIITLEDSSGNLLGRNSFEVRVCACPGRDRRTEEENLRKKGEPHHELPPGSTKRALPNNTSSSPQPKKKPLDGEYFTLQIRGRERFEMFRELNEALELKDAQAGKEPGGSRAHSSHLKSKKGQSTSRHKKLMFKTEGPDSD

SMILES	outcome [1]	outcome [2]	AC50 [3]	outcome [4]	outcome [5]	outcome [6]	outcome [7]	outcome [8]	outcome [3]	AC50 [5]	AC50 [1]	AC50 [2]	AC50 [6]	AC50 [7]	AC50 [8]	AC50 [4]
CN(Cc1cc(Br)cc(Br)c1N)C1CCCCC1	inactive	inactive	39.5 µM (active)	inactive	inactive	inactive	inactive	inactive	–	–	–	–	–	–	–	–
Cc1nnc(NS(=O)(=O)c2ccc(N)cc2)s1	inactive	inactive	–	inactive	inactive	inactive	inactive	inactive	inactive	–	–	–	–	–	–	–
CCCC(C(=O)OCCN(CC)CC)(c1ccccc1)c1ccccc1	inactive	inactive	–	inactive	–	inactive	inactive	inactive	inactive	31.2 µM (active)	–	–	–	–	–	–
O=C(CC(=O)C(F)(F)F)c1ccccc1	inactive	inactive	76.4 µM (active)	inactive	inactive	inactive	inactive	inactive	–	–	–	–	–	–	–	–
CN1CCN(CCCN2c3ccccc3Sc3ccc(Cl)cc32)CC1	–	–	34.7 µM (active)	inactive	–	–	–	–	–	38.3 µM (active)	33.8 µM (active)	43.7 µM (active)	43.3 µM (active)	34.4 µM (active)	43.7 µM (active)	–
Nc1ccc(C(=O)Oc2ccccc2)c(O)c1	inactive	inactive	–	inactive	inactive	inactive	inactive	inactive	inactive	–	–	–	–	–	–	–
O=C(Nc1ccc(Oc2ccc(Cl)cc2)c(Cl)c1)c1cc(I)cc(I)c1O	–	–	2.64 µM (active)	–	–	–	inactive	–	–	2.3 µM (active)	4.23 µM (active)	4.05 µM (active)	10.2 µM (active)	–	8.12 µM (active)	3.93 µM (active)
Oc1c(Cl)cc(Cl)c2cccnc12	inactive	–	–	–	–	–	inactive	–	inactive	7.77 µM (active)	–	7.4 µM (active)	7.4 µM (active)	–	6.25 µM (active)	7.23 µM (active)
C[C@@H](O[C@H]1OCCN(Cc2n[nH]c(=O)[nH]2)[C@H]1c1ccc(F)cc1)c1cc(C(F)(F)F)cc(C(F)(F)F)c1	–	inactive	33.4 µM (active)	inactive	–	–	–	–	–	29.1 µM (active)	31.3 µM (active)	–	34.2 µM (active)	37.5 µM (active)	35.1 µM (active)	–
O=C(Nc1ccc(Cl)cc1)Nc1ccc(Cl)c(C(F)(F)F)c1	–	–	–	–	–	–	–	–	inactive	33.1 µM (active)	32.8 µM (active)	5.23 µM (active)	19.5 µM (active)	39.6 µM (active)	6.95 µM (active)	11.2 µM (active)
Nc1[nH]c(=O)ncc1F	inactive	inactive	–	inactive	inactive	inactive	inactive	inactive	inactive	–	–	–	–	–	–	–
CC(=O)OC(OC(C)=O)c1ccc([N+](=O)[O-])o1	–	inactive	74.1 µM (active)	inactive	–	inactive	–	inactive	–	74.8 µM (active)	74.3 µM (active)	–	–	88 µM (active)	–	–
CC(=O)[C@@]1(O)CC[C@H]2[C@@H]3C=C(Cl)C4=CC(=O)CC[C@]4(C)[C@H]3CC[C@@]21C	inactive	–	–	inactive	–	–	inactive	–	inactive	23 µM (active)	–	37 µM (active)	37.9 µM (active)	–	37.8 µM (active)	–
O[C@@H]([C@H](O)[C@H](O)CBr)[C@H](O)CBr	inactive	inactive	–	inactive	inactive	inactive	inactive	inactive	inactive	–	–	–	–	–	–	–
CC[C@H](C)[C@H]1O[C@]2(CC[C@@H]1C)C[C@@H]1C[C@@H](C/C=C(\C)[C@@H](O[C@H]3C[C@H](OC)[C@@H](O[C@H]4C[C@H](OC)[C@@H](O)[C@H](C)O4)[C@H](C)O3)[C@@H](C)/C=C/C=C3\CO[C@@H]4[C@H](O)C(C)=C[C@@H](C(=O)O1)[C@]34O)O2	–	–	6.87 µM (active)	–	–	–	–	–	–	6.4 µM (active)	5.51 µM (active)	17.6 µM (active)	8.8 µM (active)	7.23 µM (active)	9.63 µM (active)	14.5 µM (active)
NC(=O)C(=O)NN=Cc1ccc([N+](=O)[O-])o1	inactive	–	–	inactive	–	–	inactive	–	inactive	42.3 µM (active)	–	39.8 µM (active)	37.1 µM (active)	–	41.8 µM (active)	–
O=C(O)Cc1sc(-c2ccccc2)nc1-c1ccc(Cl)cc1	inactive	inactive	–	inactive	inactive	inactive	inactive	inactive	inactive	–	–	–	–	–	–	–
CCCC(C)c1ccccc1O (stereo unspecified)	inactive	inactive	–	inactive	inactive	inactive	inactive	inactive	inactive	–	–	–	–	–	–	–
O=C(O)c1cc(N=Nc2ccc([N+](=O)[O-])cc2)ccc1O	–	inactive	45.4 µM (active)	inactive	–	inactive	inactive	inactive	–	29.6 µM (active)	84.1 µM (active)	–	–	–	–	–
C[N+]1([O-])CCOCC1	inactive	inactive	–	inactive	inactive	inactive	inactive	inactive	inactive	–	–	–	–	–	–	–
CCCCC(CC)COCCCN (stereo unspecified)	inactive	inactive	–	inactive	inactive	inactive	inactive	inactive	inactive	–	–	–	–	–	–	–
Cc1cc2nc(N)sc2cc1C	inactive	inactive	–	inactive	inactive	inactive	inactive	inactive	inactive	–	–	–	–	–	–	–
